Laboratory results reported in PubChem BioAssay (NCATS).
Inconclusive results are not listed. Entries that show only a call come without a potency. Active and inactive are the calls of the source. Calls follow the shape of the dose curve; as a rule, active = well fitted inhibition curve with a large enough effect; inconclusive = small, poorly fitted or top-dose-only effect; inactive = flat fitted curve, though single readings scatter.

tested on: ECU; assay: qHTS profiling for inhibitors of Plasmodium falciparum proliferation (AID 504749); also: nearly all actives have a fitted effect of over 60% in size; conditions: P. falciparum in erythrocytes, SYBR Green DNA, 72 h; series mostly up to 28.7 µM
In short: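 Readout was DNA-dye fluorescence from lysed cultures, ex 485/em 535 nm. Parasitized red cells had grown 72 h with compound; data scaled between 0.29 uM artemisinin and DMSO wells and corrected using vehicle-only plates.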
Potency is read from the fitted curve at half-maximal effect.

| Structure (SMILES) | Potency |
| --- | --- |
| CC(=O)Nc1ccc(OC(C)=O)cc1 | inactive |
| CC(C)(C)c1ccc2c(S(=O)(=O)O)c(C(C)(C)C)ccc2c1 | inactive |
| CCCCCCCCCCCCOCCCN | inactive |
| COC(=O)C(CN)c1c[nH]c2ccc(OC)cc12 (stereo not given) | inactive |
| CC1(C)S[C@@H]2[C@H](NC(=O)C3(N)CCCCC3)C(=O)N2[C@H]1C(=O)O | inactive |
| FC(F)(F)C(F)(F)C(F)(F)C(F)(F)C(F)(F)C(F)(F)F | inactive |
| CCCCO | inactive |
| CCOC(=O)c1c[nH]c2cc(OCC(C)C)c(OCC(C)C)cc2c1=O | 89.1 nM (active) |
| CCN(CC)CCOc1ccc2nc(N(C)C)sc2c1 | inactive |
| OCl | inactive |
| COC(=O)CC[C@H](N)C(=O)O | inactive |
| COc1cc(S(C)=O)ccc1-c1nc2ncccc2[nH]1 (stereo not given) | inactive |
| O=C(O)Cc1nn(Cc2ccc(Br)cc2F)c(=O)c2ccccc12 | inactive |
| O=C(O)/C=C/c1ccccc1 | inactive |
| Cc1cccc(C)c1NC(=O)NC1=CCCN1C | inactive |
| NCC[C@H](O)C(=O)N[C@@H]1C[C@H](N)[C@@H](O[C@H]2O[C@H](CN)[C@@H](O)[C@H](O)[C@H]2O)[C@H](O)[C@H]1O[C@H]1O[C@H](CO)[C@@H](O)[C@H](N)[C@H]1O | inactive |
| CC1=CC(=O)NS(=O)(=O)O1 | inactive |
| O=C(O)[C@H]1C(=CCO)O[C@H]2CC(=O)N12 | inactive |
| CCC(Cc1c(I)cc(I)c(O)c1I)C(=O)O (stereo not given) | inactive |
| CCCCC[C@H](O)/C=C/[C@@H]1[C@H]2C/C(=C/CCCC(=O)O)O[C@H]2C[C@H]1O | inactive |
